Compound activity as filed in PubChem BioAssay.
Shown are actives, neighbours in structure and some others; about 3.7% of the full set was active somewhere.
Anthrax LF inh2 = Bacillus anthracis LF protease inhibitors, primary screen, biochemical, multiplex microsphere, MLPCN library | Lethal factor (Bacillus anthracis), P15917 | multiplex microsphere protease cleavage assay | inhibition, % at 10 µM | actives 0.12% (n = 360,000) | AID 588501, 2011; further: plate controls were buffer without enzyme for full effect and enzyme alone for no effect
BoNT F protease = BoNT/F light chain protease inhibitors, primary screen, biochemical, flow cytometry, MLPCN library; inhibition, % at 10 µM; Multiplex microsphere protease cleavage assay; Botulinum neurotoxin type F light chain protease (Clostridium botulinum); actives 0.22% (n = 360,000); in the data active means inhibition above about 35%, passing the limit was not always enough; inconclusive means no clear call, values can overlap the other calls; further: plate controls were buffer without enzyme for full effect and enzyme alone for no effect
MazEF act = activators of E. coli MazEF toxin-antitoxin RNase, primary screen, biochemical, fluorescence, uHTS | FAM/BHQ RNA-DNA oligo cleavage fluorescence, 5 h | activation, % at 20 µM | actives 0.32% (n = 350,000) | AID 504720, 2011; in the data active means activation above about 50%
Target sequence (P0AE70 whole entry, looked up): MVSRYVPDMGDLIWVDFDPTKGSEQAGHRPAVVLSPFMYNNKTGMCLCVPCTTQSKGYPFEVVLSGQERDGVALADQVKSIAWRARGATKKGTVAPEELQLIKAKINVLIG
Autofluor counter = flagged as autofluorescent in microsphere protease counterscreen; compound autofluorescence counterscreen, microsphere flow cytometry; stronger effect = higher value; fluorescence intensity (test concentration not listed); actives 3.1% (n = 360,000); in the data active means fluorescence intensity above about 16000; inconclusive means no clear call, values can overlap the other calls
BoNT-A LC inh2 = BoNT/A light chain protease inhibitors, primary screen, biochemical, flow cytometry, MLPCN library; inhibition, % at 10 µM; Botulinum neurotoxin type A light chain protease (Clostridium botulinum A str. ATCC 3502); multiplex microsphere protease substrate cleavage; actives 0.17% (n = 360,000); further: plate controls were buffer without enzyme for full effect and enzyme alone for no effect
* marks the source's active call; other numbers are inactive results; ? = inconclusive; . = no result given; + = active, no number. Unless noted, no stated cut-off is given here; in the data, active means inhibition above about 30%; inconclusive means no clear call, values can overlap the other calls; inactive means below that.

SMILES | Anthrax LF inh2 | BoNT F protease | MazEF act | Autofluor counter | BoNT-A LC inh2
CC(C)(O)C1=NOC(c2ccccc2)C1 (stereo unspecified) | -3 | 1 | 1 | 16732* | 0
CCNC(=S)N/N=C/c1ccc(OCCOc2ccccc2C)cc1 | 4 | -1 | -15 | 23540* | 1
CCCCn1nnnc1C(c1cc2ccccc2o1)N(C)Cc1ccc(Cl)cc1 (stereo unspecified) | -13 | -18 | . | 5850 | -1
COC(=O)[C@H](Cc1ccccc1)NC(=O)NCc1cccs1 | 2 | 14 | 12 | 19692* | 10
O=S(=O)(c1ccc(Cl)s1)N1CCN(Cc2ccccc2)CC1 | -3 | 0 | 0 | 2762 | 0
O=C(Nc1cc(C(=O)N2CCCC2)ccc1N1CCCC1)C1CC1 | -1 | -3 | 2 | 22662* | ?
CCC1(C)COC2(OC1)C(=O)Nc1ccccc12 (stereo unspecified) | 1 | 0 | 2 | 20257* | 0
O=c1[nH]c(=O)n(-c2ccc(F)cc2)c(O)c1C=Nc1ccccc1N1CCCC1 | -3 | -24 | 206* | 4930 | 0
CCOC(=O)C1=CN(Cc2cccc(F)c2)S(=O)(=O)N(C)C1c1cccc(OC)c1 (stereo unspecified) | -1 | 1 | 50* | 3507 | 0
O=C1Nc2ccccc2/C1=C/c1cnc[nH]1 | -7 | 0 | 2 | 19606* | 3
O=C(NC1CCCCC1)C1CCN(c2ncccn2)CC1 | -1 | 1 | 9 | 4664 | -1
COn1c(-c2ccc(Cl)cc2)nc2ccc(Cl)cc21 | -2 | -1 | 4 | 23040* | 0
CC1(C)CC(=O)c2c(O)cc(O)cc2O1 | -5 | -3 | 5 | 22477* | 0
CC1=C(C(=O)N(C(C)C)C(C)C)CC(CC(=O)NCCN2CCOCC2)C(=O)N1Cc1ccc(F)cc1 (stereo unspecified) | -9 | -1 | . | 5914 | -1
O=S(=O)(c1cc(Cl)ccc1Br)N1CCCCC1 | -6 | 4 | 1 | 21533* | 4
CCOc1ccc(/C=N/NC(=O)c2ccccc2C)cc1CN1CC2CC(C1)c1cccc(=O)n1C2 (stereo unspecified) | -11 | -6 | 2 | 5741 | -1
O=C(CCN1C(=O)c2ccccc2S1(=O)=O)NCc1ccc(F)cc1 | ? | ? | -6 | ? | ?
CCn1c(=S)[nH]c2c(=O)n(C)c(=O)n(C)c21 | -3 | -15 | 4 | 2980 | -1
CCOC(=O)c1[nH]c2ccccc2c1NC(=O)c1ccc(S(=O)(=O)N2CCCCC2)cc1 | -4 | 6 | 5 | 4163 | 0
O=S(=O)(c1ccc2ccccc2c1)N1CCN(C2CCN(Cc3ccccc3)CC2)CC1 | 0 | 0 | 2 | 23769* | -1
C=CCOc1c(Br)cc(C2NC(=O)NC(C)=C2C(C)=O)cc1OCC (stereo unspecified) | -2 | 1 | -5 | 22042* | 3
O=C(NCCN1CCC(n2c(=O)[nH]c3ccccc32)CC1)c1ccncc1 | -4 | 9 | . | 5137 | 0
CC(=O)Nc1ccc(NC(=O)CN2CCN(c3cccc(C(F)(F)F)c3)CC2)cc1 | -2 | -8 | 7 | 2572 | 0
Cc1snc(SCC(=O)N/N=C(\N)COc2cccc(C(F)(F)F)c2)c1C#N | 1 | -1 | 19 | 20365* | ?
CCOC(=O)N1CCN(C(=O)COc2ccc(S(=O)(=O)NCC(C)C)cc2C)CC1 | -1 | -3 | 3 | 21204* | -2
SMILES | Anthrax LF inh2 | BoNT F protease | MazEF act | Autofluor counter | BoNT-A LC inh2
COC(=O)[C@]12CCCCC=C1N(Cc1ccccc1)C(=O)[C@H](CC(=O)NCCCCc1ccccc1)C2 | -5 | 3 | . | 6186 | 0
CCOC(=O)N1CCN(C(=O)C[C@@H]2C[C@@]3(C(=O)OCC)CCC=C3N(Cc3cccc4ccccc34)C2=O)CC1 | -6 | 0 | . | 5861 | 0
COCCNC(=O)C1CCCN(c2ncccn2)C1 (stereo unspecified) | -2 | 0 | 0 | 21959* | 2
COc1cccc(NC(=O)COC(=O)c2ccc(S(=O)(=O)NCc3ccco3)cc2)c1 | -1 | -9 | 4 | 23475* | -3
Cc1cc([N+](=O)[O-])nn1CC(=O)N1N=C(C(F)F)CC1(O)C(F)F (stereo unspecified) | -2 | -4 | 4 | 2469 | -1
CSc1nc2nc(-c3cccs3)cc(C(F)(F)F)c2c(=O)[nH]1 | 1 | 4 | 6 | 5683 | 1
CC(=O)/C(=N\Nc1ccccc1)Sc1nnc(-c2ccccc2)n1-c1ccccc1 | -2 | -1 | 3 | 2531 | 0
COc1cc2[nH]c(=S)n(NC(=O)CC(C)C)c(=O)c2cc1OC | -4 | -3 | -4 | 24467* | ?
C=CCN(CC=C)Cc1cc(=O)oc2cc(C)cc(C)c12 | -7 | 4 | . | 5963 | -1
Fc1cccc(Cc2c(C3CCCCC3)nc3ccc(Br)cn23)c1 | -6 | -21 | . | 6998 | 5
COCC(=O)Nc1nc(-c2ccccc2)c(C)s1 | -1 | -2 | 10 | 19856* | -1
COC(=O)[C@]12CCCCC=C1N(Cc1ccco1)C(=O)[C@H](CC(=O)NCCC(C)C)C2 | -8 | -3 | . | 4327 | 0
CCN(CC(=O)Nc1c(F)cccc1F)C(=O)c1ccc(OC)c(S(=O)(=O)NC2CCCC2)c1 | -2 | 1 | 3 | 2841 | 0
C/C(=N/NS(=O)(=O)c1cccc([N+](=O)[O-])c1)c1c[nH]c2ccccc12 | -4 | 1 | 56* | 5620 | 0
CCOC(=O)c1ncn2c1C(=O)OC2(C)C | 1 | 2 | 5 | 19113* | ?
CCOC(=O)c1sc(=S)n(-c2ccccc2)c1SC | -1 | -10 | 9 | 21506* | -6
COc1ccc(NC(=O)CCC(=O)OCc2ccc(C(=O)Oc3ccc(Cl)cc3)cc2)cc1 | -2 | -1 | -14 | 19988* | 0
COc1cccc(CNCCSc2nnnn2C)c1 | -2 | 3 | 2 | 10456 | 0
Clc1ccc(COn2c(-c3ccc(Cl)cc3)nc3ccccc32)cc1 | 0 | -7 | -16 | 21296* | ?
O=C(NCc1ccc(F)cc1F)[C@@H]1CCCN1C(=O)[C@@H]1CCCN1C(=O)c1ccccc1 | 2 | 1 | . | 6063 | 1
Cc1cc2nc(C(C)(C)C)c(Cc3ccsc3)n2c(C)c1Br | 2 | -2 | . | 6397 | 0
Cn1c(SCc2ccc(Br)cc2)nnc1-c1cccs1 | -4 | 3 | 2 | 16457* | 1
O=C(NCCc1ccc(Cl)cc1)c1cccc(S(=O)(=O)N2CCCC2)c1 | -1 | -3 | -3 | 3883 | 0
COc1cc(OC)cc(C(=O)Nc2cc(C)on2)c1 | -10 | -22 | 7 | 3542 | -2
CCCCOC(=O)Nc1ccc(C(=O)OCCC)cc1 | -6 | 2 | -13 | 22577* | 2
